Screening data deposited in PubChem BioAssay by National Center for Advancing Translational Sciences (NCATS).
GLP1R cytotox: cytotoxicity counter-screen for GLP-1 receptor inverse agonists | HEK293 cAMP-luciferase reporter cells, luminescence, 24 h | Potency, µM (doses to about 38.3 µM), actives largely listed as inhibitors | actives 0.13% (n = 410,000) | AID 624418;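 also: loss of luciferase light is scored as toxicity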
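Cells in DMEM/10% Nu serum/1% pen-strep, 1536-well format. Pre-incubated 12 h, dosed with 23 nL compound, incubated a further 24 h. Luciferase detection, 12 min at room temp, luminescence.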
GLP-1R agonist: activates the human GLP-1 receptor. Potency, µM (doses to about 45.6 µM), actives largely listed as activators. actives 0.007% (n = 380,000). AID 624172. HEK293 GLP-1R CRE-luciferase, luminescence, 4-6 h; cells express a hypersensitive GLP-1R form. P43220
Target sequence (P43220 whole entry, looked up): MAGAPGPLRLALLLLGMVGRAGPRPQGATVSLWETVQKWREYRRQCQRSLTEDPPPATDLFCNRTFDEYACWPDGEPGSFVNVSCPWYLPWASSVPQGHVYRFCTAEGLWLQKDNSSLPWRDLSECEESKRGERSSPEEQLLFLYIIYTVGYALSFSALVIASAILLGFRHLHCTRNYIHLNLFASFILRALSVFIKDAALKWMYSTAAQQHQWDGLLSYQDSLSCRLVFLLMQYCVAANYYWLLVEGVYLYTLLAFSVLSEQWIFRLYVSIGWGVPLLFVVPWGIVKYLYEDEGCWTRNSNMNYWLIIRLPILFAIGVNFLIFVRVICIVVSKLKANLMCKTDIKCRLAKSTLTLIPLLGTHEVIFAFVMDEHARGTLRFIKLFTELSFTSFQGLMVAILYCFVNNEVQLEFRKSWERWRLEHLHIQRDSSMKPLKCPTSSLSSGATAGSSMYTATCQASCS
GLP1R inv ag: acts as inverse agonist at human GLP-1 receptor; P43220; AID 624417; Potency, µM (series often up to 38.3 µM), most hits filed as inhibitors; actives 1.6% (n = 410,000); HEK293 GLP-1R CRE-luciferase, luminescence, 24 h; GLP-1R form is constitutively active; also: nearly all actives have a fitted effect of over 55% in size
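Luminescence readout: a drop in cAMP-driven luciferase signal flags inverse agonism at a constitutively active GLP-1R stably expressed in HEK293. Compound exposure lasted 24 hr at 37 deg C, 5% CO2.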
Large screens that a line does not name were inactive. A selection: hits, their analogues and other compounds. The true share with any hit is near 1.7%. Calls follow the shape of the dose curve; as a rule, active = well fitted curve in the direction sought with a large enough effect; inconclusive = small, poorly fitted or top-dose-only effect, or another doubt; inactive = no such curve, though single readings can be large; an effect the other way counts as inactive or inconclusive.

CCN(CC)S(=O)(=O)c1cccc(NC(=O)Nc2cccc(C(F)(F)F)c2)c1	GLP1R cytotox inconclusive, GLP1R inv ag 7.94µM
CC(C)C[C@H](NC(=O)c1[nH]cnc1C(=O)N[C@@H](Cc1ccccc1)C(=O)OC(C)(C)C)C(=O)OC(C)(C)C	GLP1R inv ag 10µM
Cc1ccc(-c2ccc3c(c2)O[C@H](CN(C)Cc2cncnc2)[C@@H](C)CN([C@H](C)CO)S3(=O)=O)cc1	none
O=C(CN1CCCCC1)Nc1ccc(S(=O)(=O)N2CCCCCC2)cc1	none
C/C(=N\NC(=O)OC(C)(C)C)c1ccccc1Br	none
Cc1cc(NC(=O)c2cc([N+](=O)[O-])ccc2Cl)no1	GLP1R inv ag inconclusive
CC(C)[C@H](NC(=O)c1ccc([N+](=O)[O-])cc1Cl)C(=O)N1CCN(C/C=C/c2ccccc2)CC1	GLP1R inv ag 10µM
COc1cc2cc(CCCOC(=O)c3cccc(Br)c3)oc(=O)c2cc1OC	none
CCOc1cc(C(=O)N=c2sccn2C)ccc1OC(F)F	none
CCCCN1CC(COCc2ccccc2)Oc2cccc(Oc3cc(C)c(C)c(C)c3)c2S1(=O)=O (stereo not drawn)	GLP1R inv ag 2.8µM
O=S(=O)(c1ccc2[nH]c3c(c2c1)CCCC3)N1CCN(c2cccc(C(F)(F)F)c2)CC1	GLP1R inv ag 10µM (no result: GLP-1R agonist)
COc1ccc(C(CC(=O)O)NC(=O)c2cc3ccccc3oc2=O)cc1OC (stereo not drawn)	none
CCN(CC)C(=O)c1sc2c(c1C)c(=O)n(CCc1ccccc1)c(=O)n2Cc1cc(C)ccc1C	none (no result: GLP-1R agonist)
Cn1nnnc1SCCNCc1cc(Br)ccc1OCc1ccccc1Cl	GLP1R inv ag 10µM
COCCNC(=S)N/N=C(\C)CCc1ccc2c(c1)OCO2	GLP1R cytotox inconclusive, GLP1R inv ag inconclusive
CC(=O)C(C(c1ccccc1)c1c[nH]c2ccccc12)[N+](=O)[O-] (stereo not drawn)	GLP1R inv ag inconclusive
O=C1C2C3CCCC3=C3CCCC3C2C(=O)N1c1cccc(Cl)c1 (stereo not drawn)	GLP1R inv ag 3.5µM
CCOC(=O)CN1C(=O)N[C@@H](CCc2ccccc2)[C@@H](C(=O)OC)[C@H]1C	none
Cc1cccc(C)c1OCC(=O)N/N=C/c1cccnc1	GLP1R cytotox 13µM
CS(=O)(=O)N1CCC(C(=O)Nc2cccc(Br)c2)CC1	none
O=C1CSC(=S)N1Cc1cccnc1	GLP1R cytotox inconclusive, GLP1R inv ag 2.82µM
COc1cc(Nc2nc3c(S(=O)(=O)c4ccc(C)c(C)c4)nnn3c3ccsc23)cc(OC)c1	none (no result: GLP-1R agonist)
O=C(NCC1CCCO1)c1ccc([N+](=O)[O-])s1 (stereo not drawn)	none
C[C@@H]1CN([C@@H](C)CO)S(=O)(=O)c2ccc(-c3ccccc3)cc2O[C@@H]1CN(C)Cc1ccccc1C(=O)O	none
C=Cc1c(C)/c2[n-]/c1=C\c1[n-]c(c(CC)c1C)/C=c1\[n-]c3c(c1C)C(=O)C(C(=O)[O-])C=3c1[n-]c(c(C)c1CCC(=O)[O-])\C=2.[Cu].[Na+].[Na+] (stereo not drawn)	none (no result: GLP1R cytotox, GLP1R inv ag)
CCCCNCC1C(Oc2ccc(Cl)cc2)C(=O)N1c1ccccc1C (stereo not drawn)	GLP1R cytotox inconclusive, GLP1R inv ag 10µM
COc1cccc(CC(=O)NC2CCCN(Cc3ccc(Cl)cc3)C2)c1 (stereo not drawn)	GLP1R inv ag inconclusive
COc1ccc(CCNC(=O)CSc2nc3ccsc3c(=O)n2Cc2ccccn2)cc1OC	none
Cc1ccc(OCCOC(=O)c2cc(S(=O)(=O)N3CCCCC3)ccc2N2CCOCC2)cc1	GLP1R cytotox inconclusive
OC1(c2ccccc2)CC(c2ccccc2)c2ccccc2O1 (stereo not drawn)	GLP1R cytotox inconclusive, GLP1R inv ag 11.2µM
CS(=O)(=O)N1CCN(c2ccc(NC(=O)c3ccc(-c4ccc(Cl)cc4)o3)cc2)CC1	none
CC(C)c1ccc(S(=O)(=O)N2CCN(C(=O)CCNC(=O)Nc3ccccc3)CC2)cc1	GLP1R inv ag inconclusive
O=C(CCCN1C(=O)/C(=C/c2ccccc2)SC1=S)N1CCOCC1	GLP1R cytotox inconclusive, GLP1R inv ag 8.9µM
O=C(Cn1cc(C(=O)C2CC2)c2ccccc21)NCc1ccc2c(c1)OCO2	GLP1R inv ag 6.3µM
CCOC(=O)CNC(=O)c1ccc(C)cc1	none
CCCNC(=O)C(Cc1ccccc1)NC(=O)Cc1ccccc1 (stereo not drawn)	none
COc1ccc(N2C(=O)C(CN3CCCCC3)C2c2ccccc2)cc1 (stereo not drawn)	GLP1R inv ag inconclusive
COc1cc(C(C[N+](=O)[O-])c2c(N)n(C)c(=O)n(C)c2=O)ccc1O (stereo not drawn)	none
COc1ccccc1N1CCN(Cc2nc(-c3ccc(F)cc3)oc2C)CC1	GLP1R inv ag inconclusive
O=C(CCl)N(Cc1cc(=O)[nH]c2ccccc12)c1ccccc1	GLP1R cytotox inconclusive, GLP1R inv ag 2.8µM
CCOC(=O)c1cnc2ccc(OCC)cc2c1N1CCN(c2ccccc2)CC1	GLP1R inv ag 8.91µM
COc1cc(N/C(N)=N/c2nc(C)cc(C)n2)cc(OC)c1	GLP1R inv ag inconclusive
Cc1cccc(Cn2cc3c(=O)n(CC(=O)Nc4c(C)cccc4C)nc-3c3cc(F)ccc32)c1	none (no result: GLP-1R agonist)
O=C(NCc1cccs1)c1ccc(Cn2c(SCc3ccccc3)nc3cccnc32)cc1	none (no result: GLP-1R agonist)
Cc1ncsc1CCSc1nc2ccccc2c(=O)n1C	GLP-1R agonist 11µM
CCN(C(=O)c1ccc(C(=O)N(CC)c2ccccc2C)cc1)c1ccccc1C	none (no result: GLP-1R agonist)
CN(C)c1ccc(/C=C(\C#N)c2nc(-c3ccc(Cl)c(Cl)c3)cs2)cc1	none (no result: GLP-1R agonist)
CN(C)CCCNc1nc(-c2ccccc2)nc2ccccc12	GLP1R inv ag inconclusive
CC(C)(C)OC(=O)NCCCCCNC(=O)c1nc[nH]c1C(=O)NCC(=O)OCc1ccccc1	GLP1R inv ag 11.2µM
O=C1COc2ccc(C(=O)CSc3ccccc3C(=O)O)cc2N1	none
Cc1ccc(CNc2nc3ccc(Cl)cc3n3nnnc23)cc1	none (no result: GLP-1R agonist)
CC(C)Oc1ccc(CN2CCCC(CO)(Cc3ccc(F)cc3)C2)cc1 (stereo not drawn)	GLP1R inv ag 11.2µM
CCOc1ccccc1NC(=O)CN1C(=O)CC(c2ccc(C)c(C)c2)=Nc2ccccc21	none (no result: GLP-1R agonist)
Cc1cc(Nc2ccccc2C(=O)O)ccc1Cl	none (no result: GLP1R cytotox, GLP1R inv ag)
O=C(c1cccs1)c1cn(CCOc2ccc(F)cc2)c2ccccc12	GLP1R inv ag 11µM (no result: GLP-1R agonist)
O=C1CC(NS(=O)(=O)c2cccs2)CN1c1cccc(F)c1 (stereo not drawn)	none
CCOc1ccc(NS(=O)(=O)c2cccc(C(=O)NCC3(N(C)C)CCCCC3)c2)cc1	GLP1R inv ag 10µM
CCCOC(=O)c1cccc(Nc2nc(C(=O)OCC)nc3ccccc23)c1	GLP1R inv ag inconclusive (no result: GLP-1R agonist)
CCOc1ccc(-c2cc3c(=O)n(CC(=O)NCc4ccc(Cl)cc4)ccn3n2)cc1	none (no result: GLP-1R agonist)
O=C(Nc1cccc(S(=O)(=O)N2CCCCC2)c1)Nc1ccc(Cl)cc1Cl	GLP1R cytotox inconclusive, GLP1R inv ag 3.55µM
CC(C)(CO)NCc1c(OCc2ccc(Cl)cc2)ccc2ccccc12	GLP1R cytotox inconclusive, GLP1R inv ag 5.62µM
Cc1ccc(S(=O)(=O)N(CC(=O)N/N=C/c2ccco2)c2cc(Cl)cc(Cl)c2)cc1	GLP1R cytotox inconclusive, GLP1R inv ag 6.3µM
CCCCn1c(O)c(/C=C2\C=NN=C2c2ccccc2)sc1=S	none
